# This is one part of a sample in which hits are shown more often than they occur.
# FECH block = human FECH heme synthesis enzyme inhibition; actives 3.3% (n = 20,000); AID 1671448; calls only at 10 µM (by protocol); purified FECH, Ni-mesoporphyrin absorbance 550 nm;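 active means enzyme reaction rate more than 3 SD below the solvent-only control wells on the same plate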;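 further: lower slope than DMSO wells means FECH inhibition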
# Target sequence (P22830 whole entry, looked up): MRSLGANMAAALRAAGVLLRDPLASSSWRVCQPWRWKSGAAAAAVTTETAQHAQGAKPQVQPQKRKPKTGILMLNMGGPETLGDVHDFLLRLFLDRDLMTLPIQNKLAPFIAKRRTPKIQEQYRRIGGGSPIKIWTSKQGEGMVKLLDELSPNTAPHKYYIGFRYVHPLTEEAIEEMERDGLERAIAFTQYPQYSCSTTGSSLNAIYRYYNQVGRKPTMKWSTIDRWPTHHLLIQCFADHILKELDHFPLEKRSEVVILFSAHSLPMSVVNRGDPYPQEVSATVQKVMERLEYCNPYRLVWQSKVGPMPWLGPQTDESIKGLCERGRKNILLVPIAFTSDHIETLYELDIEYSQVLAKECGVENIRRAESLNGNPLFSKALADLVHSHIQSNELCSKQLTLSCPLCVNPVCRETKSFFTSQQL
# Starred values were filed as active, the others as inactive; i = inactive; + = active, no number.
SMILES,FECH block
O=S(=O)(c1ccccc1)N1CCN(Cc2ccnn2-c2ccccc2)CC1,i
CC/C=C(\C)CN1CCNC(=O)C1CC(=O)NC (stereo not given),i
COc1ccccc1CNC(=O)CN1CCCC(c2nc(C(C)C)no2)C1 (stereo not given),i
CCOC(=O)C1CCN(S(=O)(=O)c2cc(N3C(=O)CCS3(=O)=O)ccc2C)CC1,i
Cc1cccc(C)c1NCc1cc(=O)n2[nH]c(NCc3ccccc3)nc2n1,i
CCOc1ccc(Nc2nc(NCC3CCCO3)nc3c2cnn3-c2ccccc2)cc1 (stereo not given),+
CCNc1ncc(C(=O)NC2CCC(n3cnnc3)CC2)cn1 (stereo not given),i
COc1ccc(OC)c(CNC(=O)Cn2c(=O)c3cnc(-c4ccccc4)nc3n(C)c2=O)c1,i
CC1(C)C(=O)NC(=O)N1Cc1nc(C2CC2)nn1-c1ccc2c(c1)OCCO2,i
NS(=O)(=O)c1ccc(CCN[C@H]2CS(=O)(=O)C[C@@H]2S(=O)(=O)c2ccc(F)cc2)cc1,i
O=C1CCC2(CCN1)CCN(C(=O)C/C=C/c1ccccc1)CC2,i
CCCNC(=O)C1CCN(c2ccc(-c3ccccc3)nn2)CC1,i
CCC(=O)Nc1ccccc1Sc1c(C)c(C)nc2nc(-c3ccccc3)nn12,+
CCc1c(C)nc2ncnn2c1Sc1ccc(NC(C)=O)cc1,i
c1cnc(NCc2cccnc2N2CCc3ccccc3C2)nc1,i
CCc1c(C)nc2ncnn2c1Sc1ccccc1NC(=O)c1ccc(OC)cc1,i
CCCc1c(C)nc2ncnn2c1Sc1ccccc1NC(=O)c1cccc(F)c1,i
Cc1ccc(C2=CC(c3ccccc3Cl)n3nc(NC(=O)c4cccc(Cl)c4)nc3N2)cc1 (stereo not given),+
COc1cc(OC)c(NC(=O)N2CCC(n3c(C)nc4cccnc43)CC2)cc1Cl,i
CCc1ccc2c(c1)-c1ccccc1S(=O)(=O)N2CC(=O)NCCc1ccc(OC)c(OC)c1,i
CCN(CC)c1ncc(NS(=O)(=O)c2ccc(Cl)s2)cc1C(=O)O,i
CCCNS(=O)(=O)c1ccc(-c2n[nH]c(CCc3ccccc3)n2)cc1,i
COc1ccc(NCc2cc(=O)n3[nH]c(-c4ccc(C(C)(C)C)cc4)nc3n2)c(OC)c1,i
COc1ccc(NC(=O)COc2cc(C)nc(-c3ccc(C)cc3)n2)cc1OC,i
Cc1cccc(CN2CCCN(CC(=O)Nc3ccccc3)S2(=O)=O)c1,i
SMILES,FECH block
COCc1nc2cccnc2n1C1CCN(S(=O)(=O)c2ccc(Br)cc2)CC1,i
O=C(CCCn1nnc(-c2ccc(F)cc2)n1)Nc1cnc2n1CCCC2,i
Cc1ccccc1NCc1nc2nc(C)c(Cc3ccc(Cl)cc3)c(=O)n2[nH]1,i
O=C(CC1CCN(S(=O)(=O)c2ccccc2)CC1)N1CCOCC1,i
CC(C)(C)c1ccc(-c2nc3nc(CN4CCCC4)cc(=O)n3[nH]2)cc1,i
Cc1cccc(C)c1C(=O)N1CC[C@@](C)(O)[C@@H](Cc2ccccc2)C1,+
COc1ccc(CNc2nc3nc(CN4CCCC4)cc(=O)n3[nH]2)cc1,+
COC(C)(C)CC(C)NCc1nc2cc(C)c(C)cc2[nH]1 (stereo not given),i
O=C(CN1CCCN(Cc2ccc(Cl)cc2)S1(=O)=O)Nc1cccc(Cl)c1,+
CCOc1ccc(S(=O)(=O)NCc2nc3cccnc3n2Cc2ccc(OC)cc2)cc1,i
CCOC(=O)C1CCN(c2ncc(NS(=O)(=O)c3ccc(F)cc3)cc2C(=O)O)CC1,i
CN(C)c1nc2ncnc(SCC(=O)Nc3ccc(F)cc3F)c2s1,i
COc1ccccc1C(=O)Nc1cccc(OCc2cc(=O)n3ccc(C)cc3n2)c1,+
CCCc1cc(Sc2ccc(NC(=O)Nc3cccc(OC)c3)cc2)n2ncnc2n1,+
CCn1c(=O)n(Cc2cccc(OC)c2)c(=O)c2cnc(-c3ccc(Cl)cc3)nc21,i
Cc1ccccc1CCC1CCCN(CCO)C1 (stereo not given),i
NS(=O)(=O)c1ccc(CCNC(=O)CCN2C(=O)c3cccnc3Sc3ccccc32)cc1,+
Cc1noc(C)c1S(=O)(=O)NCc1nc2cccnc2n1CC(C)C,i
COc1ccccc1CNC(=O)c1nc[nH]c1C(=O)NCc1ccccc1,+
Cc1ccc(N2C(=O)CCS2(=O)=O)cc1S(=O)(=O)N1CCN(c2ccc(F)cc2)CC1,+
COCCNC(=O)C1(C)Cn2c(cc3ccsc32)C(=O)N1Cc1ccccc1OC (stereo not given),i
Cn1c(=O)c(C(=O)N2CCN(C3CCCCC3)CC2)nc2ccccc21,i
O=C(NC1CCCCC1)c1nc[nH]c1C(=O)NC1CCCC1,i
COc1ccc(C(=O)Nc2nc3n(n2)C(c2c(F)cccc2Cl)C=C(c2ccc(C)cc2)N3)cc1 (stereo not given),i
CCCc1cc(=O)n2[nH]c(CNc3ccccc3)nc2n1,+
SMILES,FECH block
COc1ccc(CNC(=O)NCCCn2c(-c3ccncc3)nc3cccnc32)cc1,i
c1cc(-n2cnnc2)cc(-n2cnc3ccccc32)c1,i
Cc1ccc(N(Cc2nc3nc(C)cc(C)n3n2)C(=O)C(C)(C)C)cc1,i
CC(=O)N1CCc2c(nc(C)nc2NCc2nc(C)c3c(n2)CCCC3)C1,i
CCc1cc(Sc2ccc(NC(=O)Nc3ccc(Cl)cc3)cc2)n2ncnc2n1,+
COc1ccc(Nc2nc(NCC(C)O)nc3c2cnn3-c2ccccc2)cc1 (stereo not given),+
CC(C)c1cc(=O)n2[nH]c(CNc3cccc(C(F)(F)F)c3)nc2n1,+
Cc1ccc(CNC(=O)c2[nH]cnc2C(=O)NCCC(C)C)o1,i
CN1CCN2CCN(C(=O)c3ncoc3C3CC3)CC2C1=O (stereo not given),i
CCc1ccc(CN2CCOCC(CN(C)C)C2)nc1 (stereo not given),i
COCCn1ccnc1-c1cc(C)c(O)c(C)c1,i
CN(CC1(CO)CCCC1)c1nccc(N2CCCC(O)C2)n1 (stereo not given),i
COc1ccccc1CNC(=O)c1nc[nH]c1C(=O)N1CCC(C)CC1,i
O=C(NCCN1CCCCC1)c1cc(N2CCCN3CCC[C@H]3C2)ccn1,i
O=S(=O)(Cc1ccccc1)NCCn1c(-c2ccccc2)nc2cccnc21,i
NS(=O)(=O)c1ccc(NC(=O)CSc2nc3c(c(=O)[nH]2)CCC3)cc1,i
CN(C)C(C(=O)NCC1(O)CCCCC1)c1cccc(F)c1 (stereo not given),+
CCc1c(C)nc2ncnn2c1Sc1ccc(NC(=O)Nc2ccccc2OC)cc1,i
COc1ccc(OC)c(Nc2nc(NCc3ccccc3OC)nc3c2cnn3-c2ccccc2)c1,i
COc1ccc(N2CC(NC(=O)CC(C)C)CC2=O)cc1 (stereo not given),i
CCc1nccn1CC(=O)N1CCC(Cc2cccc(C(N)=O)c2)C1 (stereo not given),i
CCc1nc2nc(C)c(NC(=O)Nc3cccc(Cl)c3)c(=O)n2[nH]1,i
CCCc1c(C)nc2ncnn2c1Sc1ccc(NS(=O)(=O)c2cccc(Cl)c2)cc1,i
CCc1c(C)nc2ncnn2c1Sc1ccc(NC(=O)c2ccccc2Br)cc1,i
COc1ccc(OCC(=O)Nc2cccc(OCc3cc(=O)n4ccc(C)cc4n3)c2)cc1,i
